Test results: the supplement of paper PMC8728848
The sample as a whole holds a higher share of the strongest signals than the screen did.

Assays:
Assay in all cases: glycan array binding signal (z-score within array); higher = stronger binding
Conditions in all cases: glycan notation: IUPAC condensed, linker removed
[1] = molecular target: Gal(b1-4)GlcNAc(b1-2)Man(a1-3)[Man(a1-6)]Man(b1-4)GlcNAc(b1-4)GlcNAc
How it was run: (§1)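 Arrays were curated from the Consortium for Functional Glycomics database, 3228 in total, and kept only where the protein sequence was available. Binding is expressed as a within-array Z-score. This score was averaged across arrays of the same protein sequence at different concentrations or buffers and across linkers, and negative values can be read as non-binding.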

[2] = molecular target: Gal(b1-4)GlcNAc(b1-2)[Gal(b1-4)GlcNAc(b1-6)]Man(a1-6)[GlcNAc(b1-4)][Gal(b1-4)GlcNAc(b1-2)Man(a1-3)]Man(b1-4)GlcNAc(b1-4)GlcNAc
How it was run: as §1

[3] = molecular target: Gal(b1-4)GlcNAc(b1-3)Gal(b1-3)GalNAc
How it was run: as §1

[4] = molecular target: Gal(b1-4)GlcNAc(b1-3)Gal(b1-4)GlcNAc(b1-2)Man(a1-3)[Gal(b1-4)GlcNAc(b1-3)Gal(b1-4)GlcNAc(b1-2)Man(a1-6)]Man(b1-4)GlcNAc(b1-4)GlcNAc
How it was run: as §1

[5] = molecular target: Gal(b1-4)GlcNAc(b1-3)Gal(b1-4)GlcNAc(b1-3)Gal(b1-4)GlcNAc(b1-3)Gal(b1-4)GlcNAc(b1-3)Gal(b1-4)GlcNAc(b1-2)[Gal(b1-4)GlcNAc(b1-3)Gal(b1-4)GlcNAc(b1-3)Gal(b1-4)GlcNAc(b1-3)Gal(b1-4)GlcNAc(b1-3)Gal(b1-4)GlcNAc(b1-6)]Man(a1-6)[Gal(b1-4)GlcNAc(b1-3)Gal(b1-4)GlcNAc(b1-3)Gal(b1-4)GlcNAc(b1-3)Gal(b1-4)GlcNAc(b1-3)Gal(b1-4)GlcNAc(b1-2)Man(a1-3)]Man(b1-4)GlcNAc(b1-4)[Fuc(a1-6)]GlcNAc
How it was run: as §1

[6] = molecular target: Gal(b1-4)GlcNAc(b1-3)[Gal(b1-4)GlcNAc(b1-6)]Gal(b1-4)GlcNAc
How it was run: as §1

[7] = molecular target: Gal3S(b1-4)Glc
How it was run: as §1

[8] = molecular target: Gal6S(b1-3)GlcNAc
How it was run: as §1

[9] = molecular target: GalNAc(a1-3)GalNAc(b1-3)Gal(a1-4)Gal(b1-4)Glc
How it was run: as §1

[10] = molecular target: GalNAc(b1-3)GalNAc
How it was run: as §1

[11] = molecular target: GalNAc(b1-4)GlcNAc(b1-2)Man(a1-3)[GalNAc(b1-4)GlcNAc(b1-2)Man(a1-6)]Man(b1-4)GlcNAc(b1-4)GlcNAc
How it was run: as §1

[12] = molecular target: Glc(a1-6)Glc(a1-6)Glc
How it was run: as §1

[13] = molecular target: Glc(b1-6)Glc
How it was run: as §1

[14] = molecular target: GlcNAc(a1-4)Gal(b1-4)GlcNAc(b1-3)Gal(b1-4)[Fuc(a1-3)]GlcNAc(b1-3)Gal(b1-4)[Fuc(a1-3)]GlcNAc
How it was run: as §1

[15] = molecular target: GlcNAc(b1-3)Gal(b1-4)GlcNAc(b1-2)Man(a1-3)[GlcNAc(b1-3)Gal(b1-4)GlcNAc(b1-2)Man(a1-6)]Man(b1-4)GlcNAc(b1-4)[Fuc(a1-6)]GlcNAc
How it was run: as §1

[16] = molecular target: GlcNAc(b1-3)Gal(b1-4)GlcNAc(b1-3)Gal(b1-4)GlcNAc(b1-2)[GlcNAc(b1-3)Gal(b1-4)GlcNAc(b1-3)Gal(b1-4)GlcNAc(b1-6)]Man(a1-6)[GlcNAc(b1-3)Gal(b1-4)GlcNAc(b1-3)Gal(b1-4)GlcNAc(b1-2)Man(a1-3)]Man(b1-4)GlcNAc(b1-4)[Fuc(a1-6)]GlcNAc
How it was run: as §1

[17] = molecular target: Man(a1-2)Man(a1-3)Man
How it was run: as §1

[18] = molecular target: Man(a1-3)[Man(a1-6)]Man(a1-6)[Man(a1-2)Man(a1-3)]Man(b1-4)GlcNAc(b1-4)GlcNAc
How it was run: as §1

[19] = molecular target: Man(b1-4)GlcNAc
How it was run: as §1

[20] = molecular target: Neu5Ac(a2-3)Gal(b1-3)GalNAc6S
How it was run: as §1

[21] = molecular target: Neu5Ac(a2-3)Gal(b1-4)GlcNAc(b1-2)Man(a1-3)[Neu5Ac(a2-3)Gal(b1-4)GlcNAc(b1-2)Man(a1-6)]Man(b1-4)GlcNAc(b1-4)GlcNAc
How it was run: as §1

[22] = molecular target: Neu5Ac(a2-6)Gal(b1-4)GlcNAc(b1-3)Gal(b1-4)GlcNAc(b1-3)Gal(b1-4)GlcNAc(b1-2)Man(a1-3)[Neu5Ac(a2-6)Gal(b1-4)GlcNAc(b1-3)Gal(b1-4)GlcNAc(b1-3)Gal(b1-4)GlcNAc(b1-2)Man(a1-6)]GalNAc
How it was run: as §1

[23] = molecular target: Neu5Ac(a2-6)Gal(b1-4)GlcNAc(b1-3)Gal(b1-4)GlcNAc(b1-6)[Gal(b1-3)]GalNAc
How it was run: as §1

[24] = molecular target: Neu5Ac(a2-8)Neu5Ac(a2-3)Gal(b1-4)GlcNAc
How it was run: as §1

[25] = molecular target: Neu5Ac(a2-8)Neu5Gc(a2-3)Gal(b1-4)GlcNAc
How it was run: as §1

B1: PX14343I-pdi-501-30-501 (Parabacteroides distasonis) (protein)
chain: SDQYSTETFWKTKEHASAGIMGCYNALKLWRSLHTMEFDMLTANAMPYNEANGTQAIGKGEHLSTTALIGSLWKNCYVGIGRTNTFIANVGGVDMDESEKAKMVGEAKFLRAFYYLSLVDKFGGVPLIIDAPNADEQAELPRNSKEEVVNQIVKDLEEAAAVLPDTYASSDLGRATKGAALALKARTLLYNSRWAEAAQAAKQVMESGVYQLFNDYRHFFSEDNKYNCEVIFDIEAKLPEYPTDYDQNIWRLNRPAPLKELVDTYLCVDGKTIEESPLYDPTRPYENRDPRLLKSIVCIGYPYLGKTITKEDVATTGFGVKKYTSYEDDVTIPLVERSAFNFILIRYAEVLLTYAEAQNEASGPDQSVYDAINQLRRRPDINMPEVPKGLTKDQMREVIRRERRIELTFEGLYYSDILRWKTAEKENNGMMHNYEGIEVVKRSFNPKRDYLWPIPYNQTVLNPNLEQNPNWD
- glycan array binding signal (z-score) [1]: -0.562
- glycan array binding signal (z-score) [2]: -0.439
- glycan array binding signal (z-score) [3]: -0.11
- glycan array binding signal (z-score) [4]: 1.61
- glycan array binding signal (z-score) [5]: 1.86
- glycan array binding signal (z-score) [6]: -0.2
- glycan array binding signal (z-score) [7]: 0.301
- glycan array binding signal (z-score) [8]: 0.19
- glycan array binding signal (z-score) [9]: 0.12
- glycan array binding signal (z-score) [10]: 1.96
- glycan array binding signal (z-score) [11]: -0.398
- glycan array binding signal (z-score) [12]: 0.049
- glycan array binding signal (z-score) [13]: -0.768
- glycan array binding signal (z-score) [14]: 1.69
- glycan array binding signal (z-score) [15]: 4.66
- glycan array binding signal (z-score) [16]: 1.77
- glycan array binding signal (z-score) [17]: 0.611
- glycan array binding signal (z-score) [18]: 0.28
- glycan array binding signal (z-score) [19]: -0.706
- glycan array binding signal (z-score) [20]: -0.135
- glycan array binding signal (z-score) [21]: -0.301
- glycan array binding signal (z-score) [22]: 2.21
- glycan array binding signal (z-score) [23]: 0.989
- glycan array binding signal (z-score) [24]: -0.464
- glycan array binding signal (z-score) [25]: 18.3
